Results reported in PubChem BioAssay (NCI).
The panel holds about 83,000 compounds, 20% with a hit somewhere; the sample as a whole holds those more often.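 48-hour exposure, single concentration, 96-well plates; percent growth endpoint where 0 means no net growth. Active: below 10.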 Calls of active or inactive are those of the source.

How the values were obtained:
Assay in all cases: NCI-60 one-dose screen, 48 h (100 = growth as untreated, 0 = no growth, -100 = all killed)
[1] = system: NCI-H23 lung; conditions: 10 µM unless noted
[2] = system: NCI-H226 lung; conditions: 10 µM unless noted
[3] = system: NCI-H322M lung; conditions: 10 µM unless noted
[4] = system: HOP-62 NSCLC; conditions: 10 µM unless noted
[5] = system: NCI-H460 lung; conditions: 10 µM unless noted
[6] = system: HOP-92 NSCLC; conditions: 10 µM
[7] = system: A549/ATCC NSCLC; conditions: 10 µM unless noted
[8] = system: 786-0 renal; conditions: 10 µM unless noted
[9] = system: COLO 205 colon; conditions: 10 µM unless noted
[10] = system: DU-145 prostate; conditions: 10 µM unless noted
[11] = system: K-562 leukemia; conditions: 10 µM unless noted
[12] = system: MALME-3M melanoma; conditions: 10 µM unless noted
[13] = system: MDA-MB-231 breast; conditions: 10 µM unless noted
[14] = system: RXF 393 renal; conditions: 10 µM unless noted
[15] = system: SF-268 CNS; conditions: 10 µM unless noted
[16] = system: SF-295 CNS; conditions: 10 µM unless noted
[17] = system: SF-539 CNS; conditions: 10 µM unless noted
[18] = system: UACC-257 melanoma; conditions: 10 µM unless noted
[19] = system: M14 melanoma; conditions: 10 µM unless noted
[20] = system: NCI-H522 lung; conditions: 10 µM unless noted

Measured: growth

CC(C)(O)c1cncc(-c2ccc3ncnc(NCc4ccccc4)c3c2)c1
active: [14] -7.38%
inactive: [1] 71.1% | [2] 74.8% | [3] 102% | [4] 66% | [5] 97.6% | [6] 72.3% | [7] 85% | [8] 76.3% | [9] 113% | [10] 62.7% | [11] 103% | [12] 101% | [13] 72.9% | [15] 65% | [16] 85% | [17] 85.3% | [18] 95.5% | [19] 105%

CC(=O)C1=C(C)NC(NNC(N)=S)=NC1c1ccccc1 (centres undefined)
inactive: [1] 92.8% | [2] 99.7% | [3] 101% | [4] 71.8% | [5] 104% | [6] 78.4% | [7] 87.9% | [8] 83% | [9] 106% | [10] 90.9% | [11] 113% | [12] 110% | [13] 77% | [14] 45.5% | [15] 84.8% | [16] 102% | [17] 96.7% | [18] 104% | [19] 92.9%

C=C(C=O)[C@@H]1CC[C@]2(CO)CC[C@]3(C)[C@H](CC[C@@H]4[C@@]5(C)CCCNC(C)(C)[C@@H]5CC[C@]43C)[C@@H]12
inactive: [1] 63.5% | [2] 76.5% | [3] 95.8% | [4] 88.9% | [5] 86% | [20] 77.6% | [7] 81.1% | [8] 94.3% | [9] 77.3% | [10] 53% | [12] 67% | [13] 90.8% | [14] 94.2% | [15] 83.9% | [16] 83.1% | [17] 71.8% | [18] 72.3%
active: [11] -1.23%

Cc1ccc(-c2nnc(SCc3ccc(O)c4ncccc34)o2)cc1
active: [5] 2.77% | [12] 1.77% | [16] 5.77% | [18] 9.75%
inactive: [1] 27.9% | [2] 45.2% | [3] 26.3% | [4] 19.7% | [6] 10.4% | [7] 24.7% | [8] 24.5% | [9] 88.2% | [10] 28.7% | [11] 11.3% | [13] 41.7% | [15] 21.2% | [17] 14.9%

CCN(CC)CCn1c2ccc(O)cc2c2sc3cc(OC)ccc3c(=O)c21
active: [5] 1.49% | [11] -34.8% | [17] -74.4%
inactive: [1] 28.5% | [2] 72.6% | [3] 26.2% | [4] 26.2% | [20] 30.1% | [7] 13.2% | [8] 33.3% | [9] 17.9% | [10] 17.2% | [12] 28.2% | [13] 31.6% | [14] 35% | [15] 48.1% | [16] 13.9% | [18] 80%

CN1c2ccccc2Sc2cc(C=C(C#N)C#N)ccc21
active: [2] -31.4%
inactive: [1] 89.3% | [3] 97.3% | [4] 90.4% | [5] 97.9% | [20] 91.8% | [7] 98% | [8] 105% | [9] 108% | [10] 110% | [11] 101% | [12] 98.3% | [13] 92.3% | [14] 92.1% | [15] 105% | [16] 103% | [17] 101% | [18] 97.5%

N#Cc1cccc(NC(=O)c2cc(-c3ccc(F)cc3F)ccc2O)c1
inactive: [2] 12% | [3] 10.8% | [4] 20.9% | [7] 11.3% | [8] 13.2% | [9] 95.2% | [10] 20.9% | [11] 11.8% | [15] 18.7% | [17] 15.1%
active: [1] 2.72% | [5] 5.69% | [6] -24.7% | [12] -9.34% | [13] 6.64% | [16] -16.9% | [18] -6.12%

O=C1CCCC2=C1C(c1c[nH]c3ccc(Br)cc13)Cc1cc(Br)ccc1N2 (centres undefined)
active: [16] -9.43%
inactive: [1] 45.8% | [2] 68.8% | [3] 54.2% | [4] 41.2% | [5] 17.3% | [20] 12.8% | [7] 43.7% | [8] 41.2% | [9] 42.5% | [10] 57.6% | [11] 19.8% | [12] 49.3% | [13] 40% | [14] 50.1% | [15] 51.8% | [17] 28.6% | [18] 80%

COc1ccc2[nH]cc(-c3csc4nc(-c5ccccc5)cn34)c2c1
active: [5] 2.01% | [20] -34% | [9] -32.6% | [14] -15.7% | [16] -2.19% | [17] -6.33%
inactive: [1] 30.8% | [2] 31.4% | [3] 64.6% | [4] 24.5% | [7] 29.9% | [8] 51.6% | [10] 18.4% | [11] 11.2% | [12] 54.2% | [13] 20.8% | [15] 41.1% | [18] 60.4% | [19] 11.6%

NC/C(=C/F)COc1ccc2nc(NCc3cccnc3)oc2c1
inactive: [1] 92.8% | [2] 94.3% | [3] 111% | [4] 77% | [5] 98.8% | [6] 116% | [8] 92.5% | [9] 111% | [10] 95% | [11] 109% | [12] 108% | [13] 96% | [14] 66.9% | [15] 93.2% | [16] 99.9% | [17] 91.9% | [18] 95.9% | [19] 103%

CC[C@H](CO)Nc1ccc2ncc(C#Cc3cncc(C(=O)Nc4ccc(CN5CCN(C)CC5)c(C(F)(F)F)c4)c3)n2n1
active: [1] -80.8% | [2] -25.7% | [3] -16.6% | [4] -45% | [5] -93% | [20] -75.8% | [7] -0.341% | [8] -97.2% | [9] -92.5% | [10] -94.3% | [11] 0.0289% | [12] -81.5% | [13] -60.6% | [14] -95.7% | [15] -60.5% | [16] -82.1% | [17] -91.5% | [18] -85.9% | [19] -95.5%

Clc1ccc(N/N=c2/oc3ccccc3cc2-c2cc3ccccc3[nH]2)cc1
inactive: [1] 64.4% | [2] 77.7% | [3] 78.6% | [4] 75.9% | [5] 85.2% | [20] 77.1% | [7] 76.2% | [8] 87.7% | [9] 95.8% | [10] 88.6% | [11] 67% | [12] 55.3% | [13] 67.1% | [14] 76% | [15] 85.1% | [16] 71% | [17] 87.3% | [18] 84.1% | [19] 66.5%
